Among the test systems are RPMI-8226 leukemia; OVCAR-8 ovarian; OVCAR-5 ovarian; OVCAR-4 ovarian; SK-OV-3 ovarian; IGROV1 ovarian; OVCAR-3 ovarian; HS 578T breast; NCI/ADR-RES ovarian; T-47D breast; BT-549 breast; MDA-MB-435 melanoma; SW-620 colon; MCF7 breast; HCT-116 colon; HCC-2998 colon; KM12 colon.
Holding throughout (experiment): NCI-60 one-dose screen, 48 h (100 = growth as untreated, 0 = no growth, -100 = all killed)
Common to all, as to details: 10 µM

Each structure is given as a SMILES string. The panel holds about 83,000 compounds, 20% with a hit somewhere; the sample as a whole holds those more often.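 Negative percent growth values reflect cell death: -40 means 40% of the cells present at the start died, and -100 means all died.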 A number with no mark means an inactive call. Calls of active or inactive are those of the source. The calls were made as follows: active = growth percent below 10; inactive = the rest.

Regarding `COc1cc(-c2cc(C(=O)N3CCN(C(=O)c4ccccc4NCc4cccs4)CC3)nc3cc(-c4ccccc4)nn23)cc(OC)c1OC`, the growth in the experiment with RPMI-8226 leukemia is 75.2%; in the experiment with OVCAR-8 ovarian, 90%; in the experiment on OVCAR-5 ovarian, 86.6%; with OVCAR-4 ovarian, 89.4%; in the experiment with SK-OV-3 ovarian it was 86.7%; in the experiment on IGROV1 ovarian, 36.6%. The growth was 9.27% (active) in the experiment with OVCAR-3 ovarian; 85.7% in the experiment with HS 578T breast; 52.6% with NCI/ADR-RES ovarian; 79.6% with T-47D breast; 83.8% with BT-549 breast; 6.28% (active) in the experiment with MDA-MB-435 melanoma. In addition, the growth in the experiment on SW-620 colon was 51%; in the experiment on MCF7 breast it was 23.6%; in the experiment on HCT-116 colon, 55.9%; with HCC-2998 colon, 101%; with KM12 colon, 27.5%.

With `CC1(C)N=C(N)N=C(N)N1c1ccc(CCc2ccccc2)c(Cl)c1`, the growth in the experiment on RPMI-8226 leukemia was 26.2%; in the experiment on OVCAR-8 ovarian, 16.8%; with OVCAR-5 ovarian, 36.3%; with OVCAR-4 ovarian, 38%; in the experiment on SK-OV-3 ovarian it was 36.3%; with IGROV1 ovarian, 28.1%. Moreover, the growth is 23.7% with OVCAR-3 ovarian; 69.3% in the experiment with HS 578T breast; 104% in the experiment with NCI/ADR-RES ovarian; 30.3% with T-47D breast; 35.6% in the experiment on BT-549 breast; 16.2% in the experiment on MDA-MB-435 melanoma. Besides, the growth with SW-620 colon was 17.6%; with MCF7 breast, 13.4%; in the experiment with HCT-116 colon, 10.2%; with HCC-2998 colon, 15.3%; in the experiment on KM12 colon it was 13.5%.

As to `FC(F)(F)c1ccc(-c2cnc(-n3cc(COCCN4CCCCC4)nn3)nc2NC2CCCCCC2)cc1`, the growth is -29.1% (active) in the experiment with RPMI-8226 leukemia; 54.7% in the experiment with OVCAR-8 ovarian; 67.9% with OVCAR-5 ovarian; 39.9% in the experiment on OVCAR-4 ovarian; 56.8% in the experiment with SK-OV-3 ovarian; 36.7% in the experiment with IGROV1 ovarian. Besides, the growth with OVCAR-3 ovarian is 37.1%; in the experiment on HS 578T breast it was 61.3%; in the experiment with NCI/ADR-RES ovarian, 70.6%; in the experiment on T-47D breast it was 30.5%; in the experiment on BT-549 breast, 68.1%; in the experiment with MDA-MB-435 melanoma, -68.9% (active). For the same molecule, the growth with SW-620 colon is 4.79% (active); with MCF7 breast it was -1.43% (active); with HCT-116 colon, 22.3%; in the experiment with HCC-2998 colon, 6.9% (active); with KM12 colon, 17.6%.

For `Cn1c([N+](=O)[O-])cnc1/C=C1\Oc2ccccc2C1=O`, the growth is -7.1% (active) with RPMI-8226 leukemia; -26% (active) with OVCAR-8 ovarian; 0.959% (active) in the experiment with OVCAR-5 ovarian; 10.5% with OVCAR-4 ovarian; -15.9% (active) with SK-OV-3 ovarian; -29.5% (active) in the experiment on IGROV1 ovarian. In addition, the growth is -21% (active) in the experiment on OVCAR-3 ovarian; -21.8% (active) in the experiment on HS 578T breast; -5.9% (active) with NCI/ADR-RES ovarian; 87.3% in the experiment with T-47D breast; -28.6% (active) in the experiment on BT-549 breast; -86.8% (active) with MDA-MB-435 melanoma. In addition, the growth with SW-620 colon is -36.3% (active); with MCF7 breast, 1.82% (active); in the experiment on HCT-116 colon it was 1.88% (active); in the experiment on HCC-2998 colon, -73.6% (active); in the experiment on KM12 colon it was -17.4% (active).

Turning to `O=C(Nc1ccc(Cl)cc1)N1NC(c2ccc(Cl)cc2)C=C1c1ccccc1` (stereo not drawn), the growth is 99.5% in the experiment on RPMI-8226 leukemia; 97% in the experiment with OVCAR-8 ovarian; 124% in the experiment on OVCAR-5 ovarian; 91.5% with OVCAR-4 ovarian; 97% in the experiment with SK-OV-3 ovarian; 95.3% with IGROV1 ovarian. Also, the growth in the experiment with OVCAR-3 ovarian was 103%; in the experiment with HS 578T breast it was 123%; in the experiment on NCI/ADR-RES ovarian, 115%; in the experiment on T-47D breast it was 94%; in the experiment on BT-549 breast, 102%; with MDA-MB-435 melanoma, 103%. Moreover, the growth is 110% with SW-620 colon; 89.6% in the experiment on MCF7 breast; 104% with HCT-116 colon; 97.5% in the experiment on HCC-2998 colon; 96.3% with KM12 colon.

Consider `CN(C)N=Nc1nn(C(=O)Nc2ccc(Cc3ccccc3)cc2)c2ccccc12`, for which the growth in the experiment with RPMI-8226 leukemia is 47.5%; with OVCAR-8 ovarian, 48.8%; in the experiment with OVCAR-5 ovarian, 71%; in the experiment with OVCAR-4 ovarian it was 52.1%; with SK-OV-3 ovarian it was 102%; in the experiment on IGROV1 ovarian it was 84.8%. The growth with OVCAR-3 ovarian is 45.7%; in the experiment with HS 578T breast, 100%; with NCI/ADR-RES ovarian, 46.6%; in the experiment with T-47D breast, 24.3%; with BT-549 breast it was 75%; in the experiment on MDA-MB-435 melanoma, 48.5%. For the same molecule, the growth in the experiment with SW-620 colon was 34.4%; in the experiment with MCF7 breast, 21.1%; in the experiment on HCT-116 colon, 62.1%; with HCC-2998 colon, 10.1%; with KM12 colon it was 12.9%.

As for `CC(=O)C1CCC2C3CC(F)C4=CC(=O)CCC4(C)C3C(O)CC12C` (stereo not drawn), the growth in the experiment on RPMI-8226 leukemia is 83.4%; in the experiment on OVCAR-8 ovarian it was 94.2%; with OVCAR-5 ovarian, 105%; in the experiment with OVCAR-4 ovarian it was 98.6%; with SK-OV-3 ovarian it was 83.9%; in the experiment with IGROV1 ovarian it was 97.2%. Moreover, the growth was 114% in the experiment with OVCAR-3 ovarian; 122% with HS 578T breast; 94.9% with NCI/ADR-RES ovarian; 119% in the experiment on T-47D breast; 91.2% in the experiment with BT-549 breast; 102% with MDA-MB-435 melanoma. Besides, the growth was 109% in the experiment with SW-620 colon; 94.5% in the experiment on MCF7 breast; 89.9% with HCT-116 colon; 105% with HCC-2998 colon; 111% with KM12 colon.

`CCN(CC)CCCC(C)Nc1nc(-c2ccc(OC)cc2)nc2cc(Cl)ccc12` (stereo not drawn): the growth in the experiment on RPMI-8226 leukemia is 55.2%; in the experiment on OVCAR-8 ovarian, 76.1%; in the experiment on OVCAR-5 ovarian, 65.8%; in the experiment on OVCAR-4 ovarian, 68.7%; with SK-OV-3 ovarian, 91.4%; in the experiment with IGROV1 ovarian, 44.3%. The growth with OVCAR-3 ovarian is 69.6%; in the experiment on HS 578T breast, 70.4%; in the experiment on NCI/ADR-RES ovarian, 71.3%; in the experiment with T-47D breast, 60.2%; in the experiment with BT-549 breast, 75.6%; with MDA-MB-435 melanoma it was 35%. In addition, the growth with SW-620 colon was 80.9%; with MCF7 breast it was 44.6%; in the experiment with HCT-116 colon it was 47.1%; in the experiment with HCC-2998 colon it was 54.1%; with KM12 colon, 66.3%.

Consider `COc1cc(-c2cc(/C=C3\C(=O)Nc4cc(Cl)ccc43)[nH]n2)cc(OC)c1OC`, for which the growth was -28% (active) in the experiment with RPMI-8226 leukemia; 23.9% in the experiment with OVCAR-8 ovarian; 65% in the experiment on OVCAR-5 ovarian; 19% with OVCAR-4 ovarian; 74.2% in the experiment on SK-OV-3 ovarian; 4.31% (active) in the experiment on IGROV1 ovarian. The growth in the experiment on OVCAR-3 ovarian is 40.6%; with HS 578T breast it was 12.6%; in the experiment on NCI/ADR-RES ovarian, 10.2%; in the experiment with T-47D breast it was 24.9%; with BT-549 breast it was 47.6%; in the experiment on MDA-MB-435 melanoma it was -0.685% (active). Also, the growth in the experiment with SW-620 colon was 41.4%; in the experiment with MCF7 breast, -4.15% (active); in the experiment with HCT-116 colon it was 14.2%; with HCC-2998 colon, 70%; in the experiment on KM12 colon it was 9.09% (active).

These data come from PubChem BioAssay (NCI).
